Compound activity (PubChem BioAssay)
Most compounds without a hit are left out; they make up all but 2.3% or so of the library.
Giardia killer = Small Molecules that selectively kill Giardia lamblia: qHTS. Giardia lamblia trophozoite viability. activity change, % at 7.66 µM, hits read low. 340,000 compounds, 0.15% hits; in the data active = activity change below about -80%; inconclusive = between about -30% and that limit;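 also: parasites exposed to compound for two days anaerobically before the ATP read; % is scaled to controls: 0 for no effect and ±100 for the full control effect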
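Trophozoite viability was measured as ATP-dependent luminescence, read 15-30 min after reagent addition. Before that, parasites at 100 cells/well were exposed to compounds for 48 h, anaerobically, at 37 deg C.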
Nrf2 activator = qHTS of Nrf2 Activators. AID 624171, 2012. Potency, µM (top dose mostly 46.1 µM), for the others: at the top dose activation, hits mostly activators. AREc32 ARE-luciferase reporter (MCF7-derived line), luminescence, 24 h. 410,000 compounds, 0.31% hits; also: potency is read from the fitted curve at half-maximal effect; % of control where 0% means no effect; nearly all actives have a fitted effect of over 65% in size
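AREc32 cells carrying an ARE-driven firefly luciferase reporter were seeded at 1000 cells/well in OPTI-MEM with 5% FBS, then exposed to compound for 24 hr at 37 deg C. Luminescence was read with Steady-Glo after 30 min at RT.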
Apoferritin bind = qHTS Assay for Identification of Novel General Anesthetics | apoferritin/1-aminoanthracene competitive binding, fluorescence | Potency, µM (doses to about 77.5 µM), without a hit: at the top dose activity change, negative = displacement, hits mostly inhibitors | 350,000 compounds, 0.074% hits; also: potency is read from the fitted curve at half-maximal effect; % is scaled to controls: 0 for no effect and ±100 for the full control effect; nearly all actives have a fitted effect of over 20% in size
Target sequence (P02791 2-175 limits assumed): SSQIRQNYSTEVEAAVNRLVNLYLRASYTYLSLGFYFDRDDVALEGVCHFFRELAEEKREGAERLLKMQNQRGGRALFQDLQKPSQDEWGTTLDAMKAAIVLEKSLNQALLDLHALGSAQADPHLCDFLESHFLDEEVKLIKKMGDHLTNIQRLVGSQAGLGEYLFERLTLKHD
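10 uM apoferritin + 50% sat. 1-AMA, PBS; cpd 10 min RT; Ex380/Em535 endpoint; normalized to free probe vs complex; 4-param Hill fit; propofol titration as pos. ctrl.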
A549 viability = Nrf2 qHTS screen for inhibitors: counterscreen for cytotoxicity; A549 ARE-Fluc cells, CellTiter-Fluor viability, 18-24 h; Potency, µM (doses to about 46 µM), for the others: at the top dose activity change, negative = cytotoxicity, most hits filed as inhibitors; 390,000 compounds, 0.16% hits; also: potency is read from the fitted curve at half-maximal effect; % is scaled to controls: 0 for no effect and ±100 for the full control effect
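A549 ARE_Fluc cells in 5% FBS OPTI-MEM were exposed to compounds in concentration-response for 18-24 h at 37 deg C. Viability was read by CellTiter-Fluor fluorescence (Ex 405/Em 525) after 30 min, before the luciferase read.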
Nrf2 inh = Nrf2 qHTS screen for inhibitors | A549 ARE-Fluc reporter, luciferase luminescence, 18-24 h | Potency, µM (highest dose often 46 µM), for the others: at the top dose activity change, negative = inhibition, actives largely listed as inhibitors | 360,000 compounds, 2.1% hits; also: potency is read from the fitted curve at half-maximal effect; % is scaled to controls: 0 for no effect and ±100 for the full control effect; nearly all actives have a fitted effect of over 60% in size
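Nrf2 function is reported as luminescence of an ARE-controlled luciferase in A549 cells. Compounds were tested at several concentrations, and a CellTiter-Fluor read on the same wells flagged cytotoxicity.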
mIDH1 inhibitor = qHTS for Inhibitors of mutant isocitrate dehydrogenase 1 (IDH1): qHTS | Isocitrate dehydrogenase [NADP] cytoplasmic (Homo sapiens), O75874 | IDH1-R132H enzyme, NADPH consumption, diaphorase/resazurin fluorescence | Potency, µM (top dose mostly 76.6 µM), for the others: at the top dose activity change, negative = inhibition, most hits filed as inhibitors | 390,000 compounds, 0.093% hits | AID 602179, 2012; also: potency is read from the fitted curve at half-maximal effect; % is scaled to controls: 0 for no effect and ±100 for the full control effect; nearly all actives have a fitted effect of over 65% in size
Target sequence (O75874 whole entry R132H, stated change not applied): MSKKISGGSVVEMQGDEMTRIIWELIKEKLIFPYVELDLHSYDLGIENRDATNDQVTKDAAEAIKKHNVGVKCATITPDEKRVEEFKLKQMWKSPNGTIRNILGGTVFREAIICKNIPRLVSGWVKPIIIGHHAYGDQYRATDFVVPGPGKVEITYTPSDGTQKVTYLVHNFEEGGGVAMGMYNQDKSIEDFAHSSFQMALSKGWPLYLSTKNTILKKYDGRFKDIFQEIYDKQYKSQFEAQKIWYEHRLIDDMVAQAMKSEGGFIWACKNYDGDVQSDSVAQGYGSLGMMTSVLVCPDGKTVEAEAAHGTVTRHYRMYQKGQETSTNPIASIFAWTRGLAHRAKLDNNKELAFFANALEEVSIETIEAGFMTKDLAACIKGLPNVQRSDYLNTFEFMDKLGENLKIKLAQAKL
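IDH1-R132H (0.5 ug/mL dispensed) in pH 7.5 Tris buffer was preincubated 30 min with compound, then given a substrate mix of 0.016 mM NADPH and 2 mM alpha-KG for 80 min at room temperature; remaining NADPH was read by diaphorase/resazurin fluorescence.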
* marks the source's active call; other numbers are inactive results; ? = inconclusive; / = no result shown; [ ] = another dose, or the depositor's remark. Unless noted, calls follow the shape of the dose curve; as a rule, active = well fitted curve in the direction sought with a large enough effect; inconclusive = small, poorly fitted or top-dose-only effect, or another doubt; inactive = no such curve, though single readings can be large; an effect the other way counts as inactive or inconclusive.

SMILES | Giardia killer | Nrf2 activator | Apoferritin bind | A549 viability | Nrf2 inh | mIDH1 inhibitor
CCOCCCn1c(C)nc2c(c1=O)c1nc3ccccc3nc1n2CCC1=CCCCC1 | 3.9 | -0.3% | -15.8% | ? | 13µM* | -21.5%
COc1ccc(CC(=O)Nc2ccc(-c3cn4cccc(C)c4n3)cc2)cc1OC | 15.7 | 7.4% | -3.7% | 2.5% | 7.31µM* | -7.0%
Cc1ccnc(NC(=O)c2ccc(OCC3CCCO3)cc2)c1 (configuration not stated) | -84.5* | -2.2% | / | 3.3% | ? | 10.8%
CCCCOC(=O)/C=C\C(=O)NC(N)=O | -13.0 | 15.8µM* | -6.0% | -2.9% | -11.7% | 0.1%
CCc1c(C)nc2nc(-c3ccccc3)nn2c1NCc1ccc(C)cc1 | / | -2.3% | 5.4% | -10.6% | 18.4µM* | ?
O=c1c2ccccc2oc2ccc(Oc3ccccc3)cc12 | -25.0 | 27.4% | ? | 15.6% | ? | 0.0%
O=c1n2c(c(O)n1C1CCCCC1)C(c1ccccc1)=Nc1ccccc1C2 | / | 14.4% | / | / | / | /
CC(=O)c1[nH]c(C)c(C(=O)N2CCCC(Nc3cccc(F)c3)C2)c1C (configuration not stated) | -5.5 | -0.2% | -8.8% | -7.2% | 1.5% | 0.0%
O=C(C=Cc1ccccc1O)c1ccccc1O | 9.1 | 14.1µM* | / | -1.0% | 5.4% | 0.8%
CCCCOc1cc(NCc2ccccc2)c2ncn(C(C)C)c2c1 | -21.7 | -1.3% | / | ? | ? | 0.9%[38.3 µM]
COc1ccccc1Sc1nc(-c2ccccn2)ncc1OC | -24.3 | 0.5%[9.22 µM] | -13.5% | -6.9% | ? | 7.8%
COC(=O)c1sccc1NC(=O)c1ccco1 | 11.0 | 11.2µM* | -6.3% | 1.4% | -1.5% | -0.3%
CNC(=S)N1CCN(S(=O)(=O)c2ccc3ccccc3c2)CC1 | -12.0 | 2.2% | -21.3% | 2.4% | 23.1µM* | -9.1%
Cc1nc(NCc2ccccc2)c2nc(-c3ccccc3)n(CCCN(C)C)c2n1 | / | / | 4.1% | / | / | /
COc1ccc(OC)c(C(=O)N(C[C@H]2CC[C@@H]([C@@H]3CC[C@H](CO)O3)O2)C(C(=O)NC(C)(C)C)c2ccc(-c3ccccc3)cc2)c1 (some centres not stated) | 17.2 | 5.2% | / | ? | 25.9µM* | -5.4%
COc1cc(OC)c(Nc2ncnc3onc(-c4cccc(Cl)c4)c23)cc1Cl | / | 0.3% | -2.1% | 6.6% | -1.8% | -1.2%
Cc1nc(N2CCN(c3ccccn3)CC2)c2c(C)c(C(=O)N3CCN(c4ccc(F)cc4)CC3)sc2n1 | 24.4 | 2.6% | -14.0% | -9.5% | 18.4µM* | -0.3%
COc1ccc(-c2sc(NC(=O)c3ccc(C)cc3)nc2-c2ccc([N+](=O)[O-])cc2)cc1 | 6.4 | -1.0% | -10.9% | -3.3% | 4.1% | 1.2%
O=C1CCCN1c1ccc(S(=O)(=O)Oc2ccc(Cl)cc2)cc1[N+](=O)[O-] | ? | 0.0% | ? | ? | 7.31µM* | -0.3%
CCOc1ccc(NC(=O)N2CCN(c3nc4ccccc4s3)CC2)cc1 | -0.7 | 2.6% | -7.5% | -8.7% | ? | -1.3%
O=C(Nc1ccc([N+](=O)[O-])cc1Cl)c1cc(Cl)cc(Cl)c1O | -3.2 | / | / | -16.1% | ? | /
O=C(Nc1ccc(F)cc1)c1cccc(N2C(=O)C3C4C=CC(C5CC45)C3C2=O)c1 (configuration not stated) | -2.5 | 0.2% | ? | -11.7% | 14.6µM* | 3.6%
COc1cccc(C2c3c(ncn(-c4ccc5c(c4)OCO5)c3=N)Oc3ccc4ccccc4c32)c1 (configuration not stated) | / | / | / | -7.4% | 6.8% | /
COC(=O)Nc1cc(C)nc2ccccc12 | -22.8 | 2.2% | -10.7% | -5.6% | -2.9% | -0.9%
CC(=O)OCOC(=O)CNc1ccccc1OCCOc1ccccc1NCC(=O)OCOC(C)=O | / | / | 40.8% | / | / | /
SMILES | Giardia killer | Nrf2 activator | Apoferritin bind | A549 viability | Nrf2 inh | mIDH1 inhibitor
N#C/C(=N\Nc1ccc([N+](=O)[O-])cc1)C(N)=S | 12.6 | 2.3% | 3.8% | 18.4µM* | ? | 5.4%
COc1cc2ncc(S(=O)(=O)c3ccccc3)c(N3CCCC(C)C3)c2cc1OC (configuration not stated) | 4.7 | -5.0% | -21.4% | ? | 23.1µM* | ?
Brc1ccc(-c2nc3ccccc3s2)s1 | 10.8 | 11.2µM* | -9.7% | 4.6% | ? | 0.2%
S=C(NCCCc1cnc[nH]1)NCCCN(CCc1ccc(Cl)cc1)c1ccc(Br)cn1 | 5.4 | / | / | 23.9% | 14.6% | /
Nc1nc(SCc2ccc(Cl)cc2)ns1 | ? | 5.3% | 50.1µM* | -4.1% | ? | 5.2%
Cc1ccccc1NC(=O)c1ccc(N/N=C/c2ccccc2O)c([N+](=O)[O-])c1 | -15.9 | -0.6% | -6.8% | -3.4% | 11.9% | 3.0%
COc1ccc(-c2nn(-c3ccccc3)cc2/C=C2/SC(=S)N(CCC(=O)O)C2=O)cc1 | -8.6 | 2.3% | -10.1% | ? | 23.1µM* | -21.4%
Cn1c(=O)c2cn(Cc3ccc(Cl)cc3)cc2n(C)c1=O | 13.9 | 0.0% | -4.3% | 15.5% | 11.6µM* | 4.5%
CCc1nc2c(OCc3ccccc3)cccn2c1N(C)C(=O)C(C)C | / | 0.2% | / | / | / | /
Cc1cc(C)c(Cc2c(C)nc3c(C(=O)NCc4ccco4)cnn3c2C)c(C)c1 | 3.1 | 10.4% | -19.3% | ? | 18.4µM* | -7.6%
CCn1cnc2c([N+](=O)[O-])c(NS(=O)(=O)c3ccc(C)cc3)ccc21 | -88.3* | -0.2% | / | -6.5% | 8.5% | -5.9%
CN(C)CCNC(=O)c1cccc2ccc(-c3ccc(-c4ccccc4)cc3)nc12 | -20.3 | 4.47µM* | / | ? | -15.7% | 11.6%
CCCC(=O)NC(c1cccs1)c1cc([N+](=O)[O-])c2cccnc2c1O (configuration not stated) | 15.9 | -0.1% | -2.8% | ? | 20.6µM* | ?
CCn1cc(C(=O)N2CCN(c3cccc(Cl)c3)CC2)c(=O)c2cc(S(=O)(=O)N3CCC(C)CC3)ccc21 | / | 0.1% | ? | -3.5% | 20.6µM* | 1.3%
CC(C)CO/N=C1/C[C@@H](O)[C@@H](O)[C@@H]2[C@@H]3C(=O)N(C[C@@H]4CCCO4)C(=O)[C@H]3CC[C@H]12 | / | / | 1.8%[15.3 µM] | / | / | /
